Rows were chosen to be rich in hits. Some 3.9% of all compounds tested hit in one or more screens of this group.
PrPC TRFRET = reduces human prion protein on the cell surface. P04156. inhibition, % at 13.8 µM. cell surface PrPC, TR-FRET read-out. 0.43% of 370,000 active; in the data active = inhibition above about 24%; also: 0% = median of the test wells and 100% = reference compound wells
FBA Mtb inh = inhibitors of M. tuberculosis fructose-bisphosphate aldolase | AID 588726 | P9WQA3 | 2.3% of 360,000 active | purified M. tuberculosis FBA, fluorescence read-out | inhibition, % at 1 µM;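 also: 0% = vehicle and 100% = reference inhibitor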
Target sequence (P9WQA3 whole entry, looked up): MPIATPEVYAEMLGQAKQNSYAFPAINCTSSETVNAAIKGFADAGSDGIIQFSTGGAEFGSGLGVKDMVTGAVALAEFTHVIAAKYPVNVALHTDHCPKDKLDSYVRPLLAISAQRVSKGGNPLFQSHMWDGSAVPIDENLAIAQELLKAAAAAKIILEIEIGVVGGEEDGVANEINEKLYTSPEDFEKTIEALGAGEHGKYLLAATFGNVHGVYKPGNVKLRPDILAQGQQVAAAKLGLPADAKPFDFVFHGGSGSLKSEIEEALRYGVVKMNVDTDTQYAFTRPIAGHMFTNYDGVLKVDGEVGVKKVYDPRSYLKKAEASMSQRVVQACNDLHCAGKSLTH
SARS 3CLpro inh = SARS-CoV 3CLpro protease inhibition. P0C6X7. inhibition, % at 6 µM. recombinant SARS-CoV 3CLpro, quenched FRET peptide cleavage. AID 1706. 0.14% of 290,000 active; in the data active = inhibition above about 12%
GDH-TPI counter-1 = GDH-TPI coupled enzyme inhibition counter-screen; inhibition, % at 4.8 µM; 1.2% of 360,000 active; GDH-TPI coupled enzyme counterscreen, NADH absorbance; AID 588335; in the data active = inhibition above about 30%;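 also: 0% = DMSO wells and 100% = wells lacking the enzyme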
Vc quorum ag = quorum light induction in luxS cqsA deficient V. cholerae | V. cholerae BH1578 lux reporter, luminescence, 6 h | activation, % at 18.7 µM | 0.16% of 350,000 active | AID 588436; in the data active = activation mostly above about 9.7%, no sharp cut-off
Mtb FBA inh conf = confirmation of M. tuberculosis fructose-bisphosphate aldolase inhibitors; inhibition, % at 1 µM; 78% of 5,600 active; purified M. tuberculosis FBA, fluorescence read-out; shares compounds with FBA Mtb inh; AID 651616;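 also: 0% = vehicle wells and 100% = reference inhibitor wells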
GDH-TPI counter-2 = counter-screen for M. tuberculosis FBA inhibitors: GDH-TPI coupled enzyme inhibition. shares compounds with FBA Mtb inh. GDH-TPI coupled enzyme counterscreen, fluorescence. inhibition, % at 1 µM. 81% of 5,600 active. AID 652141; in the data active = inhibition above about 10%
* hit, by the source's call; i = inactive; · = no result shown; + = active, no number. Rule as the data show it, unless noted: active = inhibition above about 27%; inactive = the rest.

SMILES	PrPC TRFRET	FBA Mtb inh	SARS 3CLpro inh	GDH-TPI counter-1	Vc quorum ag	Mtb FBA inh conf	GDH-TPI counter-2
O=C(Nc1ccc(N2CCCC(O)C2)cc1)c1snc2c(=O)[nH]cnc12 (centres undefined)	-44	-4	0	19	-4	·	·
Cc1cccn2c(=O)c3cc(C(=O)N(C)C)n(C)c3nc12	-9	49*	3	20	0	93*	69*
CCN(CC)c1ccc(/C=N/NC(=O)c2nnn(-c3nonc3N)c2CN(C)C2CCCCC2)cc1	-9	0	·	4	-3	·	·
CSc1ccc(/C=C/C(=O)N2CCCN(C)CC2)cc1	-3	32*	1	18	i	52*	45*
COC(=O)Cc1c[nH]c2cccc(OCC(O)CN(Cc3ccccc3)C(C)C)c12 (centres undefined)	3	29*	-1	-3	i	25	25*
CC(C)(C)OC(=O)N(CC1CCNCC1)C(=O)c1[nH]c(C(F)(F)F)nc1-c1ccccc1	-1	-1	·	·	·	·	·
CCCNC(=O)c1cn(CC)c2cc(N3CCN(C(=O)c4ccco4)CC3)c(F)cc2c1=O	0	80*	4	10	0	142*	113*
O=C(Oc1ccc2ccc(=O)oc2c1)c1ccccc1	8	63*	10	14	1	50*	41*
CSc1nsc2nc(=O)c(/C=C3\C(C)=Nc4ccc(C)cc43)c(N)n12	-4	1	-3	4	i	·	·
COc1ccc(-c2ccc(C(=O)NCCc3ccccc3)c3occc23)c(C)c1	6	17	·	11	i	·	·
Cc1cccn2c(=O)c3cc(C(=O)NC4CCCCC4)c(=N)n(Cc4ccccc4)c3nc12	-3	62*	-5	4	-1	103*	89*
COc1cc(NS(=O)(=O)c2c(C(=O)N3CCOCC3)c(C)n(C)c2C)cc(OC)c1OC	-2	0	-3	8	i	·	·
CC(=C/c1ccccc1)/C=N/Nc1nc(N2CCCCC2)nc(N2CCCCC2)n1	3	3	-5	4	-1	·	·
COc1ccc2cc3cc(C(=O)NCCc4ccc(OC)c(OC)c4)oc3nc2c1	-12	31*	4	45*	0	54*	46*
CC(=O)N1CCOc2ccc(S(=O)(=O)NC(C)c3ccccc3)cc21 (centres undefined)	2	0	-3	3	2	·	·
CC(C)C[C@@H]1COc2cc(Br)ccc2S(=O)(=O)N1Cc1cn(CCC2OCCCO2)nn1	2	·	·	·	·	·	·
CCN(CC)CCCNC(=O)c1cn(CCOC)c(=O)c2c1c1ccccc1n2C	-7	29*	-1	5	1	102*	96*
COC(=O)c1ccc2nc(-c3ccco3)c(Cc3ccccc3)n2c1	0	25	·	·	·	·	·
CCC(C)(C)n1nnnc1C(c1cc2cc(C)cc(C)c2[nH]c1=O)N1CCN(Cc2ccc3c(c2)OCO3)CC1 (centres undefined)	-3	1	4	3	0	·	·
Cc1cc(OC(C)C(=O)NCCN2CCOCC2)c2c(C)c(C)c(=O)oc2c1 (centres undefined)	-12	51*	4	8	-5	116*	94*
O=c1cc[nH]c2c1ccc1c(=O)cc[nH]c12	10	24	-4	10	0	·	·
CC(C)(CNC(=O)c1cccc(S(=O)(=O)N2CCCCC2)c1)N1CCOCC1	-11	1	·	11	-3	·	·
COc1ccc(CCNC(=O)COc2ncnc3cc([N+](=O)[O-])ccc23)cc1	-33	-2	-1	10	-2	·	·
Cc1ccc(NC(=O)CC2(CC(=O)O)CCCC2)c(C)c1	4	3	3	2	i	·	·
C[C@@H]1CN(C(=O)OC(C)(C)C)CCN1c1ccc(Br)c(C#N)c1	5	·	·	·	·	·	·
SMILES	PrPC TRFRET	FBA Mtb inh	SARS 3CLpro inh	GDH-TPI counter-1	Vc quorum ag	Mtb FBA inh conf	GDH-TPI counter-2
CCOC(=O)c1c(C)[nH]c(C(=O)COC(=O)c2oc3ccc(OC)cc3c2C)c1C	3	7	0	-1	i	·	·
Cc1cc(C)c2cc(C#N)c(NCCCNC(=O)c3ccncc3)nc2c1	2	16	·	-2	0	·	·
COc1cccc(CNC(=O)[C@@H]2CCCN2C(=O)[C@H]2CCCCN2C(=O)OC(C)(C)C)c1	4	·	·	·	·	·	·
Cc1ccc(OCC(=O)Nc2ccc(O)c(C(=O)O)c2)cc1C	6	72*	-5	-7	0	+	+
COc1cccc2c1cc1c(=O)n(CC(=O)N3CCCC3)nc(C)n12	-6	80*	·	-2	0	9	2
COc1ccc2oc(C(=O)OCC(=O)NC(C)(C#N)C3CC3)c(C)c2c1 (centres undefined)	-2	31*	·	7	-1	21	24*
O=C1CCC(=O)N1c1nc2nc(-c3ccccc3)cc(-c3ccccc3)n2n1	0	66*	0	23	1	89*	62*
CC(C)NC(=S)N/N=C/c1ccc(N2CCOCC2)cc1	5	38*	-5	40*	1	120*	89*
O=C1NC(c2ccccc2O)Nc2ccccc21 (centres undefined)	10	33*	3	13	i	19	11*
Cc1cccc(-n2ncc3c2CCCC3NC(=O)C2=CC(=O)CC(C)(C)O2)c1C (centres undefined)	9	-7	1	-2	0	·	·
CCc1cccc(Nc2c([N+](=O)[O-])cc(C(=O)N3CC(=O)Nc4ccccc43)cc2[N+](=O)[O-])c1	-7	111*	0	16	0	145*	103*
CC(=O)Nc1cccc(Oc2nc(NCCN(C)C)nc3ccsc23)c1	-4	6	·	-2	-1	·	·
COc1cccc(NC(=O)Cc2nnc(SCC(=O)c3ccccc3)n2C)c1	-2	83*	-7	5	i	161*	122*
CC(=O)Nc1ccc(-c2ccnc3c2CC(C)(C(=O)NCc2ccco2)O3)cc1 (centres undefined)	-1	10	·	7	0	·	·
Cc1cc(=O)n2[nH]c(C(F)(F)F)c(-c3ccccc3)c2n1	·	64*	7	1	i	165*	135*
CC(C)(C)OC(=O)N1CCC[C@H]1C(=O)Nc1ccc(S(=O)(=O)C(F)F)cc1	6	1	-1	-4	1	·	·
N#Cc1c(-c2ccc3c(c2)OCO3)csc1N	-3	1	3	6	-5	·	·
COC(=O)c1ccc2nc(-c3ccc(S(C)(=O)=O)cc3)cn2c1	-12	36*	-1	-6	0	141*	142*
CCN(CC)C(=O)COc1c(-c2ccco2)oc2ccccc2c1=O	-2	27*	-3	33*	i	156*	155*
